Records with an inconclusive call do not appear. A number with no mark means an inactive call. Calls of active or inactive are those of the source. Unless noted, calls come from the whole dose curve. Where a SMILES comes first, the peptide text is derived from it.
% is set by controls: 0 for no effect and ±100 for the full control effect.

The nature of one test: qHTS assay to identify small molecule agonists of H2AX (AID 1224845; active = well fitted activation curve with a large enough effect in the signal ratio in the repeat runs, not every such curve was filed as active; the % refers to the signal ratio). The settings on record: CHO-K1 phospho-H2AX Ser139 HTRF, 3 h; series mostly up to 154 µM. The procedure, abridged: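 Phospho-H2AX Ser139 measured by HTRF (ex 320 nm; em 665 and 620 nm) after 24 hr antibody incubation. Compounds, 15 concentrations, 0.76% DMSO, were applied to CHO-K1 cells for 3hr at 37C before lysis.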
As to `CC(=O)N[C@@H](CO)C(=O)N[C@@H](CC(=O)O)C(=O)N[C@@H](CCCCN)C(=O)N1CCC[C@H]1C(=O)O` (Ac-SDKP-OH), the compound was classed as inactive.
Same read-out and setting: with `CC(Oc1cc(Cl)ccc1Cl)C(=O)O` (centres undefined) the entry was “inactive”; with `OCC1CCC(CO)CC1` (centres undefined), “inactive”; with `CCN(CC)CCN`, “inactive”.
Turning to `CC(O)CC(C)O` (centres undefined), the outcome was inactive.
The same measure, in the same setting: with `COC(=O)/C=C\C(=O)O` the entry was “inactive”; with `CC(C)[C@H]1CC[C@H](C)C[C@@H]1O`, “inactive”.
Turning to `CCOC(CN1CCN(CC(C)C(=O)c2ccccc2)CC1)c1ccccc1` (centres undefined), the activation (H2AX phosphorylation) was -1.86% [at 31.6 µM].
Regarding `Cn1c(=O)c2[nH]c(Br)nc2n(C)c1=O`, the call was inactive.
As to `CCCSSCCC`, the result was inactive.
On to `CC1=C(O)C(=O)C(C)O1` (centres undefined), for which the compound was called inactive.
As to `CC(C)NCC(O)c1ccc2ccccc2c1` (centres undefined), the call was inactive.
On the same count and under the same terms, with `[O-][n+]1cccc(/C(Cl)=N/OC[C@@H](O)CN2CCCCC2)c1` the entry was “inactive”; with `CC(C)=CCC[C@@](C)(O)[C@H]1CC=C(C)CC1`, “inactive”.
The same measure, in the same setting: in the case of `Cn1c(=O)c2c(ncn2CCO)n(C)c1=O` it was “inactive”; in that of `C=Cc1ccc(C(C)(C)C)cc1`, “inactive”; in that of `CCCCCCCCCCOC(C)=O`, “inactive”.
The same measure, in the same setting: in the case of `O=C(NCN1CCOCC1)c1cnccn1` it was “inactive”; in that of `C=CCCCC`, “inactive”.
For `Cc1cc(C)c(C(=O)O)c(C)c1`, the compound was classed as inactive.
Same read-out and setting: with `O=C(CCCl)NCCc1ccccc1` the entry was “inactive”.
Still for that read-out and setting: in the case of `C/C(CC(C)C)=N\O` it was “inactive”; in that of `CCCC(CC)c1ccccc1` (centres undefined), “inactive”.
The same measure, in the same setting: with `COc1ccc2c(c1)c1c3n2CCN(C)C3=NCC1` the entry was “inactive”; with `CCCCCC(C)O` (centres undefined), “inactive”.
Turning to `Cc1ncc([N+](=O)[O-])n1CC(C)O` (centres undefined), the result was inactive.
The same measure, in the same setting: in the case of `CCCCC1CCC(O)CC1` (centres undefined) it was “inactive”.
The same measure, in the same setting: with `CC(=O)c1cc(C)oc1C` the entry was “inactive”; with `Cc1c(C(=O)c2c[nH]n(C)c2=O)ccc(S(C)(=O)=O)c1C1=NOCC1`, “inactive”; with `CCC/C=C(\C=O)CC`, “inactive”.
Still for that read-out and setting: in the case of `CN1CCOC(c2ccccc2)c2ccccc2C1` (centres undefined) it was “inactive”.
Regarding `CCCC(=O)Nc1ccc(OCC(O)CNC(C)C)c(C(C)=O)c1` (centres undefined), the compound was called inactive.
The same measure, in the same setting: with `CN(C)CCCCl` the entry was “inactive”; with `COc1c2occc2c(OC)c2c(=O)cc(C)oc12`, “inactive”; with `CO[C@@]1(NC(=O)Cc2cccs2)C(=O)N2C(C(=O)O)=C(COC(N)=O)CS[C@@H]21`, “inactive”.

The next test in a line: qHTS assay to identify small molecule agonists of the hypoxia (HIF-1) signaling pathway (AID 1224846; active = well fitted activation curve with a large enough effect in the signal ratio in the repeat runs, not every such curve was filed as active; the % refers to the signal ratio). Conditions: HRE-bla ME-180 cells, beta-lactamase ratio, 17 h; series mostly up to 76.8 µM. The method, boiled down:
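Compounds added to ME-180 cells carrying hypoxia-response-element beta-lactamase reporter (0.5% dialyzed FBS, 5 h preplating), 17 h at 37C; agonist activity detected by CCF4-AM B/G FRET read-out.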
Take `CC(=O)N[C@@H](CO)C(=O)N[C@@H](CC(=O)O)C(=O)N[C@@H](CCCCN)C(=O)N1CCC[C@H]1C(=O)O` (Ac-SDKP-OH): the outcome was inactive.
Same read-out and setting: with `CC(Oc1cc(Cl)ccc1Cl)C(=O)O` (centres undefined) the entry was “inactive”; with `OCC1CCC(CO)CC1` (centres undefined), “inactive”.
On the same count and under the same terms, with `CCN(CC)CCN` the entry was “inactive”.
Same read-out and setting: with `CC(O)CC(C)O` (centres undefined) the entry was “inactive”.
For the compound `COC(=O)/C=C\C(=O)O`, the outcome was inactive.
On the same count and under the same terms, with `CC(C)[C@H]1CC[C@H](C)C[C@@H]1O` the entry was “inactive”.
Take `CCOC(CN1CCN(CC(C)C(=O)c2ccccc2)CC1)c1ccccc1` (centres undefined): the activation was 1.68% [at 15.8 µM].
`Cn1c(=O)c2[nH]c(Br)nc2n(C)c1=O`: the outcome was inactive.
The same measure, in the same setting: in the case of `Cc1ccc2c(c1)C(=O)c1ccccc1C2=O` it was “inactive”; in that of `CCCSSCCC`, “inactive”.
The same measure, in the same setting: in the case of `CC1=C(O)C(=O)C(C)O1` (centres undefined) it was “inactive”.
Still for that read-out and setting: in the case of `CC(C)NCC(O)c1ccc2ccccc2c1` (centres undefined) it was “inactive”; in that of `[O-][n+]1cccc(/C(Cl)=N/OC[C@@H](O)CN2CCCCC2)c1`, “inactive”; in that of `CC(C)=CCC[C@@](C)(O)[C@H]1CC=C(C)CC1`, “inactive”.
`C=Cc1ccc(C(C)(C)C)cc1`: the result was inactive.
The same measure, in the same setting: in the case of `CCCCCCCCCCOC(C)=O` it was “inactive”; in that of `O=C(NCN1CCOCC1)c1cnccn1`, “inactive”; in that of `C=CCCCC`, “inactive”.
Same read-out and setting: with `Cc1cc(C)c(C(=O)O)c(C)c1` the entry was “inactive”.
Same read-out and setting: with `O=C(CCCl)NCCc1ccccc1` the entry was “inactive”; with `CC(C)OC(=O)OCOP(=O)(CO[C@H](C)Cn1cnc2c(N)ncnc21)OCOC(=O)OC(C)C`, “inactive”; with `C/C(CC(C)C)=N\O`, “inactive”.
For `CCCC(CC)c1ccccc1` (centres undefined), the result was inactive.
The same measure, in the same setting: in the case of `COc1ccc2c(c1)c1c3n2CCN(C)C3=NCC1` it was “inactive”.
On the same count and under the same terms, with `CCCCCC(C)O` (centres undefined) the entry was “inactive”; with `Cc1ncc([N+](=O)[O-])n1CC(C)O` (centres undefined), “inactive”; with `CCCCC1CCC(O)CC1` (centres undefined), “inactive”.
The same measure, in the same setting: with `CC(=O)c1cc(C)oc1C` the entry was “inactive”; with `Cc1c(C(=O)c2c[nH]n(C)c2=O)ccc(S(C)(=O)=O)c1C1=NOCC1`, “inactive”; with `CCC/C=C(\C=O)CC`, “inactive”.
As to `CN(C)CCCCl`, the outcome was inactive.

The next test can be described thus: qHTS assay to identify small molecule agonists of H2AX - cell viability counter screen (AID 1224847). Note: top concentration of the series differs between compounds; nearly all actives have a fitted effect of over 30% in size. Conditions: CHO-K1 viability, CellTiter-Glo luminescence, 3 h; series mostly up to 154 µM. The method, boiled down:
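We seed wild-type CHO-K1 cells overnight, treat them for 3 hr at 37C with compounds in 15-concentration series, and quantify remaining viability by CellTiter-Glo luminescence.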
For the compound `CC(=O)N[C@@H](CO)C(=O)N[C@@H](CC(=O)O)C(=O)N[C@@H](CCCCN)C(=O)N1CCC[C@H]1C(=O)O` (Ac-SDKP-OH), the outcome was inactive.
Same read-out and setting: with `CC(Oc1cc(Cl)ccc1Cl)C(=O)O` (centres undefined) the entry was “inactive”; with `OCC1CCC(CO)CC1` (centres undefined), “inactive”; with `CCN(CC)CCN`, “inactive”.
Still for that read-out and setting: in the case of `CC(O)CC(C)O` (centres undefined) it was “inactive”.
With `COC(=O)/C=C\C(=O)O`, the outcome was inactive.
On the same count and under the same terms, with `CC(C)[C@H]1CC[C@H](C)C[C@@H]1O` the entry was “inactive”.
On to `CCOC(CN1CCN(CC(C)C(=O)c2ccccc2)CC1)c1ccccc1` (centres undefined), for which the activity change, negative = cytotoxicity is -1.65% [at 31.6 µM].
As for `Cn1c(=O)c2[nH]c(Br)nc2n(C)c1=O`, the compound was classed as inactive.
On the same count and under the same terms, with `Cc1ccc2c(c1)C(=O)c1ccccc1C2=O` the entry was “inactive”.
Regarding `CCCSSCCC`, the result was inactive.
In the case of `CC1=C(O)C(=O)C(C)O1` (centres undefined), the outcome was inactive.
Consider `CC(C)NCC(O)c1ccc2ccccc2c1` (centres undefined), for which the compound was classed as inactive.
Same read-out and setting: with `[O-][n+]1cccc(/C(Cl)=N/OC[C@@H](O)CN2CCCCC2)c1` the entry was “inactive”; with `CC(C)=CCC[C@@](C)(O)[C@H]1CC=C(C)CC1`, “inactive”; with `Cn1c(=O)c2c(ncn2CCO)n(C)c1=O`, “inactive”.
Still for that read-out and setting: in the case of `C=Cc1ccc(C(C)(C)C)cc1` it was “inactive”; in that of `CCCCCCCCCCOC(C)=O`, “inactive”; in that of `O=C(NCN1CCOCC1)c1cnccn1`, “inactive”.
On the same count and under the same terms, with `C=CCCCC` the entry was “inactive”.
Take `Cc1cc(C)c(C(=O)O)c(C)c1`: the compound was called inactive.
Turning to `O=C(CCCl)NCCc1ccccc1`, the result was inactive.
The same measure, in the same setting: in the case of `CC(C)OC(=O)OCOP(=O)(CO[C@H](C)Cn1cnc2c(N)ncnc21)OCOC(=O)OC(C)C` it was “inactive”.
Same read-out and setting: with `C/C(CC(C)C)=N\O` the entry was “inactive”; with `CCCC(CC)c1ccccc1` (centres undefined), “inactive”; with `COc1ccc2c(c1)c1c3n2CCN(C)C3=NCC1`, “inactive”.
On to `CCCCCC(C)O` (centres undefined), for which the outcome was inactive.
The same measure, in the same setting: in the case of `Cc1ncc([N+](=O)[O-])n1CC(C)O` (centres undefined) it was “inactive”; in that of `CCCCC1CCC(O)CC1` (centres undefined), “inactive”; in that of `CC(=O)c1cc(C)oc1C`, “inactive”.
The same measure, in the same setting: in the case of `Cc1c(C(=O)c2c[nH]n(C)c2=O)ccc(S(C)(=O)=O)c1C1=NOCC1` it was “inactive”; in that of `CCC/C=C(\C=O)CC`, “inactive”; in that of `CN1CCOC(c2ccccc2)c2ccccc2C1` (centres undefined), “inactive”.
Same read-out and setting: in the case of `CCCC(=O)Nc1ccc(OCC(O)CNC(C)C)c(C(C)=O)c1` (centres undefined) it was “inactive”.
As to `CN(C)CCCCl`, the compound was classed as inactive.
On to `COc1c2occc2c(OC)c2c(=O)cc(C)oc12`, for which the compound was called inactive.
The same measure, in the same setting: in the case of `CO[C@@]1(NC(=O)Cc2cccs2)C(=O)N2C(C(=O)O)=C(COC(N)=O)CS[C@@H]21` it was “inactive”.

For the origin of these results see PubChem BioAssay (Tox21).
